The supplement of paper PMC11417369
Over roughly 25,000 sequences, “ln(normalized median fluorescence intensity)” has its median near 6.7; the highest 2% begin near 10. The full list was thinned out, with the highest values kept by preference.

Test system: PfHDP1 homeodomain (GST-tagged)
Experiment: gcPBM binding intensity (ln(normalized median fluorescence intensity)); higher = stronger DNA binding
Method in brief: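 After 1 h on an Agilent 4 × 180k array of primer-extended double-stranded 36-bp intergenic genomic probes and negative controls, bound GST-tagged P. falciparum DNA-binding domains were detected with Alexa488 anti-GST antibody and scanned at 488 nm. The domains had been expressed in E. coli, and binding took place in 1× PBS with 1% milk, 0.2 mg/ml BSA, 0.5% salmon testes DNA and 0.03% Triton X-100. Binding intensity is the highest Masliner-normalised natural-log median intensity across replicate spots of either probe orientation.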

Sequence	gcPBM binding intensity (ln)
TATTTTTTCTTTCATTGTACTTTTTTTTTGTTTTGT [XGTACX_site4081]	6.8
AATGAATCCTTATATACACACATTATTATATTATAT [CACACA_site3108]	7.23
ATTAAGACACATTGCACACGTGCACCCATAGAAAAA [CACACA_site408]	10.5
AACTTAAAAAATAAATGTACATAAATATAAACATAT [XGTACX_site2987]	6.59
ATTTTAAATATTTGTGGTACCCCTTTTTTGTAACAA [XGTACX_site5590]	6.71
AATATAATATAATGCACACATAAAACAAAAAAAAAA [CACACA_site3012]	10.2
TAAGGGATATGTATATGTACATACAAATATATATAA [XGTACX_site2892]	6.63
ATATTTTATTTATATACACACACATATATATATTAT [CACACA_site8177]	7.22
CATATTTGTATATGCACACATAAATTTTTCCATTTC [CACACA_site3467]	10.2
TATTTACATTTATGTGCACACATTCCATTTGAAAGT [CACACA_site1954]	11
AATATAATATAATGCACACATAAAAAAAAAAAAATC [CACACA_site1303]	10.6
AGGAAATTTGTTATTGCACACAAATTTTTCTTTTTT [CACACA_site8732]	9.48
TATTTTGAAAAAGTTGCACACAAAATTTAAAAAAAA [CACACA_site8470]	9.29
TTCATATTATAGTGCACACAAAAATATATATATGGT [CACACA_site2855]	10.4
AAATAAATAATTTAATGTACATATATAATATATATA [XGTACX_site1831]	6.81
CAATGCTTTATCAATACATGCATATATATAGAAATA [TGCATGCA_site857]	6.46
TAAAAATATATACATACATGCATACATATATATGTA [TGCATGCA_site774]	6.47
GAATAAAAAATATATGTGCACATATAAACTTAAAAT [GTGCAC_site9554]	10.7
TTTATTTATTATTAAAGTACTAAATTATATTATTAT [XGTACX_site2565]	5.95
CTTGTCATTGGGCACACACACATGTATAGGTTATTA [CACACA_site3058]	6.49
ATTTTATTTTTGTGCACACTGATAAATTGAAAAGAG [CACACA_site2948]	11.1
AAACAATTATTATATTGTACATATATTACATTATTA [XGTACX_site1089]	6.23
ATTTTTTAAAAAGTAACACACACTCTTATATATAAT [CACACA_site9206]	6.64

Sequence	gcPBM binding intensity (ln)
TTTCGTAATATGCGTGTGCACAATGAGTCCATATCT	10.9
TTTTCTATGCTAAACACACTCATTGTTACAAGTTTT [CACACA_site5531]	6.78
AAGTGCATATTATTCACACATAATAATTGTATACCT [CACACA_site5965]	10.5
GTATGTTTGTTATGCACACAAATGCATCTTATTTCC [CACACA_site2690]	10.8
TTGTGCTTGATATCACGGACAAGCTCATATTATATA [XGTACX_site4553]	6.03
AAATTTTAATTAGACTGTACACATTTTAGAATAATT [XGTACX_site4819]	6.17
ATATTTTTATGATGTATCCAAGAAATGGAACTATAT [CACACA_negctrl_site1268]	6.23
ATATATATGTGAAAATCACACATTGCTTATCTGTAA [CACACA_site6044]	6.3
ATATTTTATGTAAAGGTGCAAAACAACATTAAAAAA	9.97
TATAATCTAACATAATGTACATGTATATGCACTTTA [XGTACX_site369]	8.43
ATATAATATATGTATACACACATATTATATAATATT [CACACA_site3699]	6.46
ATATTTTATTATATAGGTACACATAATTTCATGTAA [XGTACX_site415]	6.34
ATAACTAAATGATATTGTACAAAATAATTATATATT [XGTACX_site1331]	6.38
TTTATAGTTTTTAATAGTACACATATTTTTAAGTAT [XGTACX_site5498]	6.38
CATACATATATTATTGCACACATATAAAATACCCCC [CACACA_site9292]	10.4
ATATATATATATAGTGCACACTTAAGAATATAAAGA [CACACA_site4771]	10.3
TTTGAACTCTTAAGTGGTACAAATTTGTATTTTCTC [XGTACX_site2322]	6.52
AAAGGAAAAAAAAGCACACACAATATTACTTGAAAT [CACACA_site2588]	6.9
CAAAATGATATGACAACACACAACCTATAGTAAGAC [CACACA_site1287]	6.91
CACCCGCACGTATTTGCACACATTGCCACGTAATTA [CACACA_site5786]	10.7
ATTATATACATATATGCACACAAAAAAATATATATT [CACACA_site8508]	9.93
CCACTAATTATGTGCACACAAATTAAAGGTCTACAA [CACACA_site4259]	11.4
